Data on 53 compounds can be found in ChEMBL document CHEMBL3988442, “University of Dundee, Small-Polar-MMV Screening Library” (2021).

Screen size: about 48,000 compounds; about 13,000 (27%) showed an effect of 50% or more. The list shows a part of the results.

This assay has as its system Wolbachia pipientis. Briefly: Anti-Wolbachia Cell-Based Screen. As to conditions: 5 µM. It is filed as functional. Set-up: scale not given: in the data most compounds retested in dose-response had high values.
As to `Cn1cc(CN2Cc3cn(C)nc3C(COCC3CC3)C2)cn1` (stereo not drawn), the “Percent Effect” value is given as -9.412%. For `CC(C)Cc1ncc(CNc2cnccc2CO)s1`, the “Percent Effect” value is listed as 2.618%.

As to `COCC1CC2(CCN(C(=O)c3ccco3)CC2)CN1C(C)C.O=C(O)C(F)(F)F` (stereo not drawn), the “Percent Effect” value is listed as 111.9%. Take `COc1cc(CN)c(OC)c2c1OCO2.Cl`: the “Percent Effect” value is recorded as -2.392%. With `CCOc1ccc(C(=O)N2Cc3cnc(CC)nc3C2)o1`, the “Percent Effect” value is reported as -12.82%.

As to `CO[C@H]1CO[C@@]2(CCCN(C(=O)C3=CCCCC3)C2)C1`, the “Percent Effect” value is -11.4%. On to `CCc1nnnn1Cc1csc(N(C)C(C)=O)n1`, for which the “Percent Effect” value was 97.38%. On to `CC(C)CC(C)NCc1cccnc1N1CCN(c2ccccn2)CC1` (stereo not drawn), for which the “Percent Effect” value was -4.161%. For `NC1CCc2c(ccc(=O)n2Cc2ccncc2)C1` (stereo not drawn) the value was -38.16%; for `CCOC(=O)N1CCC(C(=O)c2cc(F)ccc2F)CC1`, -8.485%; for `COc1ccc(C(=O)N2CC[C@@H]3[C@H](CC2)N(C)CCS3(=O)=O)cc1.O=C(O)C(F)(F)F`, 3.653%. In the case of `CN(C)c1ccc(C(=O)NCc2csc(Br)c2)cn1`, the “Percent Effect” value was 132.1%. Consider `CCS(=O)(=O)NCCNCc1cc(F)ccc1Br`, for which the “Percent Effect” value turned out to be 5.201%. As to `CCCS(=O)(=O)N1CCC2(CC1)CC(N1CCCC1)c1ccccc12.O=C(O)C(F)(F)F` (stereo not drawn), the “Percent Effect” value is 11.6%.

In the case of `Cc1nn(C)c(N(C)C)c1CNCCC(=O)NC1CCCC1`, the “Percent Effect” value stood at 122.8%.

In the case of `CCOc1ccnc(N2CCN(C(=O)CCc3ccsc3)CC2)n1`, the “Percent Effect” value was 8.96%. On to `Cc1cccc(CN2C(=O)C[C@H]3[C@@H]2CCN3Cc2ccc(F)cc2)n1.O=C(O)C(F)(F)F.O=C(O)C(F)(F)F`, for which the “Percent Effect” value worked out at 93.32%. To `O=C(O)C(F)(F)F.c1cnc(N2CC3(CCN(CC4CCOC4)CC3)c3ccccc32)nc1` (stereo not drawn) belongs -15.18%; to `CN1CCN(C(=O)c2cccc(CN3CCOCC3)c2)CC1`, 132.9%; to `COc1cc(F)c(-n2cnc(CCNC(C)=O)c2)cc1F`, -17.55%. For `Cc1cccc(S(=O)(=O)N2CSCC2C(=O)NC(C)(C)C)c1` (stereo not drawn), the “Percent Effect” value worked out at -10.25%.

As for `CCN1CCN(C[C@@H]2CN(c3ncccc3C(F)(F)F)C[C@@H]2CO)CC1`, the “Percent Effect” value came out at -2.806%. To `CN(Cc1nc(C(F)(F)F)cs1)C(=O)CCc1cccnc1` belongs 99.2%; to `COCCN1CCN(CC(=O)N(C)Cc2cccc(F)c2)CC1C` (stereo not drawn), -2.425%; to `COC(=O)NCc1ccc(NC(=O)CC2=CCCCC2)cc1`, -4.854%. As for `COCC(=O)N1CC[C@@H]2CN(Cc3cccc(Cl)c3)S(=O)(=O)[C@@H]2CC1`, the “Percent Effect” value is on record as -12.94%. On to `CN(C)C(=O)CN1CC[C@]2(CN(CC3CC3)C[C@H]2c2ccccc2)C1=O.O=C(O)C(F)(F)F`, for which the “Percent Effect” value stood at 97.34%. On to `COCc1noc(Cn2ccc3ccccc3c2=O)n1`, for which the “Percent Effect” value is given as -17.57%. Regarding `CN1Cc2c(C(=O)NCC3CCCO3)ncn2-c2ccccc2S1(=O)=O` (stereo not drawn), the “Percent Effect” value came out at 113.6%. As for `Cc1noc([C@]23COC[C@H]2CN(C(=O)COC2CCCC2)C3)n1`, the “Percent Effect” value amounted to 97.21%. To `Cc1cc(C)c(CNC(=O)N2CCN(c3cnccn3)CC2)c(=O)[nH]1` belongs -4.919%; to `CN(CCOc1ccc(Cl)cc1)Cc1ccc(S(=O)(=O)N(C)C)o1`, 82.71%; to `Cc1noc(-c2ccc(N3CCC[C@H]3CO)nc2)n1`, 4.962%. Take `CCN(Cc1ccc(OC)c(F)c1)C(=O)c1ccc(C)[nH]c1=O`: the “Percent Effect” value is on record as -15.23%. For `NC(=O)c1cc2c(nc1CC1CCCCO1)CCC2` (stereo not drawn) the value was -20.91%. Take `Cc1nonc1CN(C)c1nc(-c2ccco2)nc2c1CCN(C)CC2`: the “Percent Effect” value stood at 97.89%. For `Cc1ccc(OC2(C(=O)O)CCN(C(=O)c3cccs3)CC2)cn1` the value was -10.49%; for `Cn1cccc1C(=O)COc1ccc(S(N)(=O)=O)cc1`, 87.78%.

`CC(c1ccco1)N(C(=O)c1cccc(C#N)c1)C1CC1` (stereo not drawn): the “Percent Effect” value is -7.767%. On to `CCCNc1nc(CS(=O)(=O)c2ccccc2)cs1`, for which the “Percent Effect” value is reported as -6.524%. As to `O=C(O)C(F)(F)F.O=C(O)C(F)(F)F.O=C(O)C(F)(F)F.c1cc(CN2CCOCC3(CCN(CC4CCOCC4)CC3)C2)ccn1`, the “Percent Effect” value worked out at -16.5%. For `COc1ccc2c(c1)c(-c1nc(C)ncc1CN)cn2C` the value was 104.6%.

Take `COc1cccc2[nH]cc(CCNC(=O)N3CCC[C@H]3CO)c12`: the “Percent Effect” value is recorded as 0.855%. For `N#Cc1cccc(S(=O)(=O)NC(=O)COC2CCCC2)c1` the value was 4.791%; for `CC(C)(C)n1cc(C(=O)N2CCN(Cc3ccccc3F)CC2)cn1`, -9.517%; for `O=C(N1CCOCC1)[C@@]12CCO[C@@H]1CCN(Cc1ccccc1F)C2.O=C(O)C(F)(F)F`, 14.16%. For `NC(=O)NC(=O)CCn1ccc(-c2ccccc2)n1` the value was -9.301%; for `NCCc1nc(N[C@@H](CO)c2ccccc2)c2ccccc2n1`, 20.3%; for `CCC(C)NC(=O)c1ccc(NC(=O)CCc2ccncc2)c(C)c1` (stereo not drawn), -8.958%. To `Cn1ccnc1CN1CCC2(CC1)COCCN(c1ncccn1)C2` belongs 118.1%; to `O=C(Cn1cccn1)N1CCC(c2nnc(C(F)(F)F)o2)CC1`, 121.4%; to `CSc1ncccc1C(=O)NCCC(O)c1cccs1` (stereo not drawn), 13.17%.

On to `CCc1nc(CN2CCCC(NCc3cnn(C(C)(C)C)c3)C2)no1` (stereo not drawn), for which the “Percent Effect” value is reported as -2.673%.
